From PubChem
This is a sample that favours compounds with a hit; in the whole collection about 2.8% have one here.
Pol iota inh: qHTS for Inhibitors of Polymerase Iota; AID 588590, 2011; Pol iota fluorescent replication assay, 10 min; Potency, µM (doses to about 115 µM), without a hit: at the highest dose activity, negative = inhibition, actives largely listed as inhibitors; hit rate 1% among 390,000; note: potency is the fitted concentration of half-maximal effect
Target sequence (Q9UNA4 whole entry, looked up): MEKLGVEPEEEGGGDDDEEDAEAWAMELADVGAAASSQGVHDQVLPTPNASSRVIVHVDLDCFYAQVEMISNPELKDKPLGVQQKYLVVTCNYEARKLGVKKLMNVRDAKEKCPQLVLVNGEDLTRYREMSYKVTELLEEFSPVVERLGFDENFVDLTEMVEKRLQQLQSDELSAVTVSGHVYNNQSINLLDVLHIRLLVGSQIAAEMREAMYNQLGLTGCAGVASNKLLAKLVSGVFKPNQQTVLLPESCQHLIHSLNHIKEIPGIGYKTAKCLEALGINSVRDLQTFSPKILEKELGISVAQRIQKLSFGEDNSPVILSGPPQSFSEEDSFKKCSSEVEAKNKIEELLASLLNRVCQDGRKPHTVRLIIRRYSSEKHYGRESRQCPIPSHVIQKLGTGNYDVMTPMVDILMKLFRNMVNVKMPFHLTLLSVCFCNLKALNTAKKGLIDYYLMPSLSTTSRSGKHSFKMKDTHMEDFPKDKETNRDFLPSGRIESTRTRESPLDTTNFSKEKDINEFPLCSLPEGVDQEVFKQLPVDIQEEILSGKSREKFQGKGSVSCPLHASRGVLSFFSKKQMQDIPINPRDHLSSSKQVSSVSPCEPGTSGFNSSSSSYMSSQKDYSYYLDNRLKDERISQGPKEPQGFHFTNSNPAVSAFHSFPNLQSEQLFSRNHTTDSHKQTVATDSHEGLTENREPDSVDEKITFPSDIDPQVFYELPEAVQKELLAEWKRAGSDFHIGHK
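Fluorescent replication assay read twice, at 0 min and 10 min after adding 50 nM (final) substrate. Enzyme (10 nM) and compounds were first incubated 15 min at room temperature; enzyme-free buffer wells were negative controls.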
PI5P4K alpha inh: qHTS for Inhibitors of phosphatidylinositol 5-phosphate 4-kinase (PI5P4K); Phosphatidylinositol 5-phosphate 4-kinase type-2 alpha (Homo sapiens), P48426; PI5P4Kalpha enzyme, ADP-Glo luminescence, 60 min; hits give low values; max response, %; hit rate 1.2% among 330,000; AID 652105, 2013; active = max response of -50% or lower; inconclusive = between -30% and -50%; inactive = -30% or higher; note: value at the top dose of about 77 µM; % is set by controls: 0 for no effect and ±100 for the full control effect
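qHTS, 1536-well: enzyme/substrate mix, compound by pin tool, 5 microM ATP final; RT 60 min; ADP-Glo reagents 1 (45 min) then 2 (30 min); luminescence.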
WRN helicase inh: qHTS for Inhibitors of WRN Helicase; Potency, µM (top dose mostly 114 µM), inactives show at the highest dose activity change, negative = inhibition, usual class: inhibitors; hit rate 0.46% among 360,000; WRN helicase unwinding, fluorescent forked duplex, kinetic; note: potency is the fitted concentration of half-maximal effect; % is set by controls: 0 for no effect and ±100 for the full control effect; nearly all actives have a fitted effect of over 55% in size
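Fluorescence dequenching readout, ex 525 nm/em 598 nm, kinetic mode: forked duplex DNA (100 nM final) with adjacent fluorophore and quencher unwound by WRN (20 nM final) with 2 mM ATP. Compound preincubation 15 min, room temperature.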
POLB inh: qHTS Assay for Inhibitors of DNA Polymerase Beta | P06746 | Pol beta primer extension/strand displacement, fluorescence kinetic | Potency, µM (series often up to 114 µM), for the others: at the top dose activity change, negative = inhibition, usual class: inhibitors | hit rate 1.3% among 340,000; note: potency is the fitted concentration of half-maximal effect; % is set by controls: 0 for no effect and ±100 for the full control effect
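Values derive from four-parameter Hill fits of normalized kinetic data: reads at 0 and 10 min following addition of 50 nM substrate to 10 nM Pol beta preincubated 15 min with compound.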
Pol eta inh-1: qHTS for Inhibitors of Polymerase Eta; DNA polymerase eta (Homo sapiens), Q9Y253; recombinant Pol eta, fluorescent DNA replication assay; Potency, µM (doses to about 114 µM), for inactives: at the top dose activity change, negative = inhibition, hits mostly inhibitors; hit rate 1.2% among 390,000; AID 588591, 2011; note: potency is the fitted concentration of half-maximal effect; % is set by controls: 0 for no effect and ±100 for the full control effect
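Pol eta at 10 nM preincubated with compounds 15 min at room temperature; reaction started with fluorescent substrate (50 nM final) and read kinetically at 0 and 10 min.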
Pol kappa inh-1: qHTS for Inhibitors of Polymerase Kappa; Potency, µM (series often up to 107 µM), for the others: top-dose activity, negative = inhibition, hits mostly inhibitors; purified Pol kappa, fluorescent DNA synthesis assay, 10 min; AID 588579, 2011; hit rate 0.53% among 400,000; DNA polymerase kappa (Homo sapiens), Q9UBT6; note: potency is the fitted concentration of half-maximal effect; % is set by controls: 0 for no effect and ±100 for the full control effect
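Inhibition of 10 nM Pol kappa is measured by a fluorescent read-out at 0 and 10 min following addition of 50 nM substrate (final), with a 15-min room-temperature compound preincubation.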
GALK confirm: Confirmation Assay for Inhibitors of Human Galactokinase (GALK); Potency, µM (doses to about 115 µM), inactives show top-dose activity, negative = inhibition, hits mostly inhibitors; hit rate 70% among 150; purified GALK, Kinase-Glo ATP depletion luminescence; shares compounds with Pol eta inh-1
GALK redox cs: Confirmatory Assay for Inhibitors of Human Galactokinase (GALK): Phenol-HRP redox assay counterscreen; shares compounds with Pol eta inh-1; Phenol red-HRP H2O2 redox cycling, absorbance 600 nm; Potency, µM (top dose mostly 115 µM), without a hit: at the highest dose activity change, negative = H2O2 signal, usual class: inhibitors; hit rate 40% among 150
HEK293 viability: Secondary Assay for Inhibitors of Human Galactokinase (GALK): HEK-293 Cell Viability Assay | shares compounds with Pol eta inh-1 | HEK-293 viability, ATP luminescence (CellTiter-Glo), 24/48 h | Potency, µM (doses to about 46.1 µM), without a hit: top-dose activity change, negative = cytotoxicity, most hits filed as inhibitors | hit rate 10% among 170 | AID 2547, 2010; note: potency is the fitted concentration of half-maximal effect; % is set by controls: 0 for no effect and ±100 for the full control effect
Pol kappa inh-2: qHTS for Inhibitors of Polymerase Kappa: Confirmatory Assay for Cherry-picked Compounds. purified Pol-kappa, fluorescent strand-displacement substrate. hit rate 76% among 920. AID 720501, 2013. Potency, µM, most hits filed as inhibitors. shares compounds with Pol eta inh-1; note: potency is the fitted concentration of half-maximal effect
Pol eta inh-2: qHTS for Inhibitors of Polymerase Eta: Confirmatory Assay for Cherry-picked Compounds. shares compounds with Pol eta inh-1. Pol eta primer extension, TAMRA/BHQ fluorescence, 10 min. Potency, µM, usual class: inhibitors. hit rate 64% among 2,600. AID 720502, 2013; note: potency is the fitted concentration of half-maximal effect
An asterisk follows results filed as active; u = inconclusive; x = no result given; ! = repeats disagree; [ ] = remark or other dose. Unless noted, calls come from the whole dose curve; as a rule, active = well fitted curve in the direction sought with a large enough effect; inconclusive = small, poorly fitted or top-dose-only effect, or another doubt; inactive = no such curve, though single readings can be large; an effect the other way counts as inactive or inconclusive.

SMILES | Pol iota inh | PI5P4K alpha inh | WRN helicase inh | POLB inh | Pol eta inh-1 | Pol kappa inh-1 | Pol eta inh-2 | others
NNC(=O)c1cc(NS(=O)(=O)c2cccs2)cc(NS(=O)(=O)c2cccs2)c1 | 40µM* | u | -3%[11.6 µM] | x | 20µM* | u | u
Cc1ccc(NC(=O)Nc2c[nH]c(=O)[nH]c2=O)c(Cl)c1 | 3% | x | x | u | -17% | -1% | x
O=C(Nc1nnc(S(=O)(=O)N2CCOCC2)s1)c1ccccc1 | u | u | -8%[11.6 µM] | u | 40µM* | u | u | Pol kappa inh-2=38*
COc1ccc(CN2CC[C@H]3C=CC[C@@H](C(=O)N4CCN(c5ccccc5)CC4)[C@H]3C2=O)cc1OC | 11% | x | x | x | x | 14% | x
CC(=O)Nc1ccc(NC(=S)NC(=O)/C=C/c2ccco2)cc1 | u | -64* | u | -3% | 28µM* | 45µM* | 60*
CCCc1cc(=O)oc2cc(OCC(=O)NC(Cc3c[nH]c4ccc(O)cc34)C(=O)O)c(Cl)cc12 (stereo unspecified) | u | 8 | -19% | -14% | 40µM* | u | u
CC(=O)c1ccc2c(c1)C1C=CCC1C(c1cc3c(cc1Br)OCO3)N2 (stereo unspecified) | -17% | -7 | -3% | x | -4% | -15% | x
N#Cc1c(NC(=O)c2ccccc2)sc2c1CCCCC2 | 8% | 6 | -6% | 10% | -7% | -18% | x
CCCC1NC(=O)c2cccnc2-n2c1nc1cc(C)cc(C)c1c2=O (stereo unspecified) | x | 2 | -6% | x | -2% | x | x
O=C(COc1ccccc1/C=C\c1[nH]c(=O)[nH]c(=O)c1[N+](=O)[O-])Nc1ccccc1 | 20µM* | -69* | -6%[11.6 µM] | 9% | 22µM* | -18% | 76* | GALK confirm=38µM*;GALK redox cs=-11%;HEK293 viability=-5%
Cc1c(C#N)c(O)n(C)c(=O)c1N=Nc1ccc(S(N)(=O)=O)cc1 | u | -15 | -9% | -15% | 6% | -16% | x
CCc1ccc(N=C2NC(=O)/C(=C/c3ccc(OCC(=O)O)cc3)S2)cc1 | u | u | u | 40µM* | 45µM* | u | x | Pol kappa inh-2=u
CCN(CC)C(=O)CCCC(=O)N(CC)CC | 66% | 1 | -27%[57.1 µM] | 9% | -13% | 2% | x
CCOc1ccc(Nc2nc3c(S(=O)(=O)c4ccc(CC)cc4)nnn3c3ccc(Cl)cc23)cc1 | 33% | x | x | 0% | u | -35% | x
CCc1ccc(/C=C2/SC(=S)NC2=O)cc1 | x | x | x | x | x | -2%[60.1 µM] | x
O=C1CCCC(O)=C1Sc1ccccc1C(=O)O | 32µM* | -16 | -6%[11.6 µM] | 10µM* | 8.9µM* | u | 60*
Cc1sc(NC(=O)CSc2nc(O)cc(=O)[nH]2)nc1-c1ccccc1 | u | -18 | u | -16% | -6% | -6% | x
O=C(CSc1ccncc1)Nc1ccc(S(=O)(=O)Nc2nccs2)cc1 | 28µM* | -13 | -30% | 2% | 18µM* | u | 48*
COc1ccc(C=Nc2ccc3[nH]ncc3c2)c(O)c1 | 50% | 1 | 6% | -1% | -7% | -10% | x
O=C(Nc1nnc(S(=O)(=O)N2CCCc3ccccc32)s1)c1ccccc1Cl | 16% | x | x | 4% | 56µM* | 4% | x | Pol kappa inh-2=u
Cc1ccc(-c2nc(SCCOc3ccccc3C)n3[nH]c(=O)cc3n2)cc1 | -3% | x | x | -22% | -5% | 1% | x
CC(=O)Nc1c(O)nc(SCC(=O)Nc2nnc(SCc3ccccc3)s2)[nH]c1=O | 25µM* | u | -4%[11.6 µM] | -24% | 35µM* | u | u
C[C@@H]1CN([C@H](C)CO)C(=O)c2cc(C#CC(C)(C)O)cnc2O[C@@H]1CN(C)C(=O)C1CC1 | x | -4 | 2% | x | -7% | x | x
Cc1nnc(SCC2=C(C(=O)O)N3C(=O)C(NC(=O)Cn4nc(C(F)F)c(Cl)c4C)C3SC2)s1 (stereo unspecified) | -62% | 4 | u | 25µM* | 20µM* | 50µM* | 76*
CCOC(=O)c1ccc(/C=C2/C=C(c3ccccc3)N(c3ccc(Cl)c(C(=O)O)c3)C2=O)cc1 | u | u | 50µM* | 32µM* | 20µM* | -17% | 60* | Pol kappa inh-2=u
C=CCOc1ccc(C(c2c(C(=O)O)[nH]c3ccccc23)c2c(C(=O)O)[nH]c3ccccc23)cc1 | 18µM* | u | u | 20µM* | 32µM* | 79µM* | u | Pol kappa inh-2=u
O=S(=O)(Nc1cccc(CO)c1)c1cccs1 | 24% | 1 | 6% | -2% | -17% | -5% | x
O=C(O)c1ccc(Cn2nnc3sc4c(c3c2=O)CCCC4)cc1 | u | -12 | -3%[11.6 µM] | 12% | 20µM* | u | u
CCN(CC)S(=O)(=O)c1ccc(N2CCCCC2)c(NC(=O)/C=C/c2ccc(OC)c(OC)c2)c1 | 16% | 7 | -22%[57.1 µM] | 7% | -21% | -10% | x
O=C(/C=C/c1cccnc1)c1cc(F)ccc1O | 38% | 0 | 2% | 27% | -5% | 15% | x
